# Screening data deposited in PubChem by several laboratories.
# WT yeast gro inh – growth inhibition of WT yeast, mitochondrial fusion screen | mitochondrial fusion phenotypic screen, WT strain | inhibition, % at 10 µM | hit rate 2.1% among 190,000 | AID 1362; in the data active means inhibition above about 58%; tested in S. cerevisiae
# CHOP inh – blocks CHOP induction under ER stress; CHO-K1 CHOP-promoter luciferase, tunicamycin-induced, 15-18 h; inhibition, % at 10 µM; hit rate 3.8% among 220,000;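 active means compounds that reduced the stress-induced luciferase reporter signal by more than about 70% of percent inhibition, limit read from the data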;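 further: 0% = tunicamycin plus vehicle and 100% = wells without tunicamycin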
# L major viab – Leishmania major promastigote growth inhibition; AID 1063; hit rate 9% among 200,000; inhibition, % at 10 µM; Leishmania major promastigotes, resazurin fluorescence viability; in the data active means inhibition above about 50%;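 further: promastigotes grown with compound for 44 hours at 28 °C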
# RAM inhibit – yeast RAM network inhibition. S. cerevisiae dse1pr::URA3 reporter, 5-FOA growth OD615, 2 d; analog-sensitive cbk1-as2 kinase mutant strain. inhibition, % at 50 µM. AID 868. hit rate 1.8% among 190,000;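 active means inhibition above a set limit, 3 SD over mean compound inhibition, cut at about 8.4% in these data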;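 further: 0% = DMSO-only wells with no growth and 100% = 10 µM 1-NA-PP1 full growth; inhibition rescues growth on 5-FOA so higher OD means more RAM inhibition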
# * = called active by the depositor; nt = no result given. Rows were chosen to be rich in hits. Some 13% of all compounds tested hit in one or more screens of this group.
SMILES,WT yeast gro inh,CHOP inh,L major viab,RAM inhibit
NC(=O)c1ccc(NC(=O)CCC(=O)N2CCN(S(=O)(=O)c3ccc(Cl)cc3)CC2)cc1,nt,-13.2,nt,nt
C=CCn1c(COc2ccccc2)nnc1SCc1ccc(C#N)cc1,-18.2,-23.9,39.7,0.2
Cn1c(=O)c(C(=O)COC(=O)c2cc(-c3ccco3)nc3ccccc23)c(N)n(Cc2ccccc2)c1=O,6.2,-32.0,98.7*,4.8
CCN(CC)CC1CCCCN1CC(=O)N1c2ccccc2C(=O)Nc2cccnc21 (centres undefined),0.3,-4.4,nt,nt
CCCN1C(=O)COc2ccc(-c3n[nH]c(=O)c4ccccc34)cc21,17.3,28.3,8.9,3.7
COc1cccc(/C=N/NC(=O)c2ccc(=O)n(C)c2)c1O,19.7,56.0,81.0*,0.0
CCN1CC=C2C(C#N)=C(N)C(C#N)(C#N)C(CCc3ccccc3)C2C1 (centres undefined),5.7,-23.3,14.1,1.7
O=C(NCCN1CCOCC1)c1cc(-c2ccc(Br)cc2)on1,11.6,-3.8,1.4,0.9
COc1ccc(/C=C/C=C2\N=C(SC)SC2=O)cc1,-2.5,69.2,11.3,10.8*
CCCCNC(=O)CSc1nc2ccccc2c(=O)n1Cc1ccc2c(c1)OCO2,-22.0,86.3*,-3.7,0.9
CCN(Cc1ccccc1)C(=O)c1c[nH]c2ccc(S(=O)(=O)N(C)CCC#N)cc2c1=O,7.8,13.8,-7.3,1.7
CCOc1cccc(C(=O)NC(=S)Nc2cccnc2)c1,9.9,11.2,-10.3,0.1
CN(Cc1ccccc1)CC(O)COc1ccc(CNCCCOc2cccnc2)cc1 (centres undefined),0.8,-3.0,90.7*,-0.2
Cc1cccc(OCCC(=O)N(C)CC(=O)Nc2cccc3ccccc23)c1,-3.2,33.0,1.7,1.0
COc1cccc(-c2cc(C(=O)NCCCn3ccnc3)no2)c1,0.9,32.8,95.6*,-0.9
O=C(/C=C/c1ccco1)N(c1ccccn1)c1ccccn1,9.3,-9.7,-5.9,3.2
CC(C)C(=O)Nc1ncc(Cc2ccc(Cl)cc2)s1,15.0,19.6,11.4,4.0
Cc1cc(OCc2nc(-c3cccnc3)no2)c(C)cc1Br,-18.4,86.2*,-1.3,2.0
O=C(CCCN1CCC(O)(c2ccc(Cl)cc2)CC1)c1ccc(F)cc1,44.6,8.0,97.3*,1.2
N#C/C(=C/c1ccc(Br)s1)C(=O)NCCc1c[nH]c2ccccc12,1.6,36.9,-6.0,3.6
Cc1noc(C)c1COc1cccc(C(=O)NCCc2c[nH]c3ccccc23)c1,-7.2,18.4,19.6,4.8
CC(C)NC(=O)NC(=O)COC(=O)c1ccc(F)cc1F,-9.1,0.7,-6.6,-1.4
CCOC(=O)c1c(NC(=O)c2c(Br)cnn2CC)sc(C)c1C,-17.2,51.0,7.7,9.1*
COc1cccc(-c2cc(N)nn2C(=O)Nc2ccc(Cl)cc2)c1,46.0,95.5*,-5.8,-1.2
Cc1nnsc1C(=O)NNc1ccc(Cl)cc1,nt,14.2,nt,nt
SMILES,WT yeast gro inh,CHOP inh,L major viab,RAM inhibit
Cc1ccc(S(=O)(=O)CC(=O)c2ccc3c(c2)OCCO3)cc1,nt,-17.6,nt,nt
NC(=O)C(c1ccc(Cl)cc1)c1ccc(Sc2ccc(Cl)cc2)nn1 (centres undefined),27.5,82.9*,13.9,3.2
CCOc1c(Cl)cc(CNCc2ccncc2)cc1OC,9.1,-2.1,83.8*,1.4
CCN1C(=O)/C(=C\c2ccc(F)cc2)N=C1SCC(=O)NCc1ccco1,-19.1,13.5,9.7,-0.3
COc1ccccc1/C=C/C1=NC(=C\C=C/c2ccccc2)/C(=O)O1,2.2,23.5,68.8*,-1.0
Cc1cccc(N2CCN(C(=O)CSc3ccsc3[N+](=O)[O-])CC2C)c1 (centres undefined),17.6,12.3,63.7*,0.8
Cc1cc(C)cc(C(=O)O/N=C(\N)c2ccc(Br)cc2)c1,20.8,71.8*,3.4,3.7
COc1ccc(OC)c(/C=N/N(C)c2ccccc2)c1,26.9,72.5*,59.8*,0.3
Cc1ccc(C)n1-n1c(C)nc2sc3c(c2c1=O)CCCCC3,3.2,79.2*,11.5,3.5
COc1ccccc1-c1cc(-c2ccccc2)nc(SC(C(N)=O)c2ccccc2)c1C#N (centres undefined),16.1,75.9*,3.3,0.2
COc1ccc(/C=N/NC(=O)C(Cc2c[nH]c3ccccc23)NC(=O)OCC(C)C)cc1[N+](=O)[O-] (centres undefined),20.0,42.0,99.4*,5.3
CCOC(=O)Cn1nnnc1C(CC)N(Cc1cccs1)Cc1cc2ccc(OC)cc2[nH]c1=O (centres undefined),14.4,37.6,98.8*,9.6*
CC(NC(=O)CSc1nc2ccc(N)cc2s1)c1ccccc1 (centres undefined),-29.5,5.5,11.7,-0.5
CSc1cccc(NC(=S)NCCCN2CCN(c3ccc(F)cc3)CC2)c1,34.6,7.2,57.0*,1.5
Cc1noc(C)c1COc1cccc(C(=O)NCc2cccc(Cl)c2)c1,38.4,18.7,73.0*,2.6
Cc1ccc2[nH]c(=O)c(C(c3nnnn3C(C)(C)C)N(Cc3ccco3)CC3CCCO3)cc2c1 (centres undefined),0.6,29.0,-0.6,1.2
Cc1cc(NS(=O)(=O)c2ccc(NC(=O)c3cc4cc(Br)ccc4oc3=O)cc2)no1,1.5,91.4*,-11.4,3.8
CC(=O)c1ccc(NC(=O)Nc2cccc(Cl)c2)cc1,72.3*,-23.2,28.4,-1.0
CCOc1cc(CNCCSc2nnnn2C)cc(Br)c1OCc1ccccc1,0.9,42.4,18.7,1.4
CCc1ccc(C(O)(c2ccccc2OC)C(CN2CCOCC2)c2ccccc2)cc1 (centres undefined),76.9*,-9.8,34.3,0.9
O=C(NCCCOc1cccc(CN2CCCCC2)c1)c1ccc(Cl)c(Cl)c1,-10.8,14.6,66.3*,1.5
O=[N+]([O-])c1cc(C(F)(F)F)ccc1NCCNC(=S)Nc1ccc(Cl)cc1,-1.3,86.1*,100.5*,3.3
O=C(CCl)Nc1ccccc1Sc1ccccc1,-9.5,14.2,54.4*,1.1
Cc1ccc(NC(=O)Nc2nnc(Cc3ccc([N+](=O)[O-])cc3)s2)cc1,-4.1,75.7*,-6.5,2.8
Cn1c(=O)c2c(nc(CN3CCN(CCO)CC3)n2Cc2cccc3ccccc23)n(C)c1=O,-4.3,-7.9,99.3*,0.7
SMILES,WT yeast gro inh,CHOP inh,L major viab,RAM inhibit
CCOC(=O)c1c(NC(=O)CN2C(=O)NC3(CCC(C)CC3)C2=O)sc(C)c1-c1ccc(C)cc1 (centres undefined),-2.2,81.9*,-3.2,4.5
CC1CCN(S(=O)(=O)c2ccc(NC(=O)N3c4ccccc4Sc4ccccc43)cc2)CC1,9.6,18.5,60.8*,4.5
Fc1cc(F)cc(NC(=S)NCCCN2CCOCC2)c1,-6.7,0.4,53.7*,2.3
Cc1ccsc1-c1nc(CN(C)C(C2CC2)C2CC2)c(C)o1,8.2,8.7,36.7,0.4
CN(C)c1cccc(C(=O)OCC(=O)Nc2ccccc2Sc2ccccc2)c1,3.0,23.9,-0.8,4.3
CC1(C)CC2CC(C)(CN2/C=C2/CCCCC2=O)C1 (centres undefined),nt,6.7,nt,nt
Cc1ccc(S(=O)(=O)NCCC(=O)Nc2ccc(C)cc2C(=O)c2ccccc2)cc1,2.0,25.5,4.5,0.2
CCC1CCc2c(sc(NC(=O)C3c4ccccc4Oc4ccccc43)c2C(N)=O)C1 (centres undefined),18.8,43.5,2.3,4.3
O=C(N/N=C/c1c[nH]c2ccccc12)c1cc(-c2ccccc2)n[nH]1,-15.5,14.2,79.1*,-1.2
COc1cccc(/C=N/NC(=O)c2ccc(=O)[nH]n2)c1O,nt,38.2,nt,nt
O=S(=O)(Oc1ccccc1/C=N/n1cnnc1)c1ccccc1,-13.8,5.1,0.9,0.1
O=C(OC1CCN(c2ncc(C(F)(F)F)cc2Cl)CC1)c1ccc(Cl)cc1,15.1,-13.8,-2.6,7.9
